Several values for one entry are separate records, joined by “and”; a condition that tells them apart may be missing. Equal entries are not always repeated. Activity calls are given as the source filed them. Calls come from the whole dose curve; as a rule, active = well fitted curve in either direction with a large enough effect; inconclusive = small, poorly fitted or top-dose-only effect; inactive = no such curve, though single readings can be large or run the other way.

This assay concerns the target Lysosomal alpha-glucosidase (Homo sapiens) (UniProt P10253). The assay is described as follows: Confirmation of Inhibitors and Activators of Human alpha-Glucosidase From Spleen Homogenate Using an Alternate Red Fluorescent Susbtrate. Conditions: resorufin-glucoside fluorescence; series mostly up to 62.8 µM. From the text: NIH Chemical Genomics Center [NCGC] NIH Molecular Libraries Probe Production centers Network [MLPCN] MLPCN Grant: 1R03MH084841-01 Assay Submitter (PI): Wei Zheng NCGC Assay Overview: Alpha-glucosidase is responsible for hydrolysis of terminal, non-reducing 1,4-linked alpha-D-glucose residues with release of alpha-D-glucose. It is a lysosomal hydrolase that is required for the degradation of a small percentage (1-3%) of cellular glycogen in human. Deficiency of this enzyme results in glycogen-storage disease type II (GSDII), also referred to as Pompe disease, an autosomal recessive disorder. Structurally normal glycogen is accumulated in lysosomes and cytoplasm in affected patients, primarily in muscle tissues. Excessive glycogen storage within lysosomes may interrupt normal functioning of other organelles and leads to cellular injury. In turn, this leads to enlargement and dysfunction of the entire organ involved (eg, cardiomyopathy and muscle weakness). It has reported that the improper folding and trafficking of alpha-glucosidase resultinged from the genetic mutations may account for a significant number of Pomrope patients. […] We optimized this alpha-glucosidase assay in 1536-well plate format for identifying the novel small molecule inhibitors with the structures other than the sugar analogs in order to develop the new pharmacological chaperones. In particular, this assay is directed towards discovering compounds active in a more natural setting, tissue homogenate, that may have been missed by screens of the purified enzyme under more stringent conditions. This assay attempted to confirm hits from the primary screening using an alternate fluor than the primary screen used.
NCGC Assay Protocol Summary: This is a fluorogenic enzyme assay with Resorufin-alpha-D-glucopyranoside as the substrate and human spleen homogenate containing alpha-glucosidase as the enzyme preparation. Upon hydrolysis of this fluorogenic substrate, the resulting product, resorufin (which excites at 573 nm and emits at 610 nm) can be detected by a fluorescence plate reader. Data were normalized to the controls for basal activity (without enzyme) and 100% activity (with enzyme). The AC50 values were determined from concentration-response data modeled with the standard Hill equation. Assay buffer: 50 mM citric acid (titrated with potassium phosphate to pH 5.0), 0.01% Tween-20 (pH 5.0 is an optimal condition for this enzyme assay) 1536-well assay protocol for the alpha-glucosidase from human spleen homogenate: (1) Add 2 ul/well spleen homogenate (1 ug) (2) Add 23 nL compounds in DMSO solution. The final titration was 0.5 nM to 58 uM. (3) Add 2 ul of substrate (1 mM final) (4) Incubate at 37 C for 40 min (5) Add 2 ul stop solution (1M NaOH and 1M Glycine mixture, pH 10) (6) Detect the assay plate in a ViewLux plate reader (PerkinElmer) with […]. Keywords: Alpha-glucosidase, Pompe Disease, pharmacological chaperone, chaperone therapy, high throughput screening, alpha-glucosidase inhibitor, MLSMR, MLSCN, NIH Roadmap, qHTS and NCGC
With `CCCN1CNc2c(c(=O)[nH]c(=S)n2CCc2ccc(Cl)cc2)C1`, the Potency is 11.2 µM (active).
With `Cc1ccc(S(=O)(=O)N2CCN(C(=O)N(c3ccccc3)c3ccccc3)CC2)cc1`, the Potency result is “inactive”.
Under `CC(=O)c1ccc(N2CCN(S(=O)(=O)c3ccc(N4CCCC4=O)cc3)CC2)cc1` stands “inactive”; under `CCCN1CNc2c(c(=O)[nH]c(=S)n2CCc2ccc(Cl)cc2Cl)C1`, 7.94 µM (active); under `CC(=O)c1ccc(N2CCN(C(=O)c3ccc4c(c3)CC(=O)N4)CC2)cc1`, “inactive”.
Take `CCCN1CNc2c(c(=O)[nH]c(=S)n2CCc2ccc(C)c(C)c2)C1`: the Potency was 7.94 µM (active).
On to `CCCN1CNc2c(c(=O)[nH]c(=S)n2CCc2cc(C)ccc2C)C1`, for which the Potency was 8.91 µM (active).
Under `COc1ccc(CCn2c3c(c(=O)[nH]c2=S)CN(CC(C)C)CN3)cc1OC` stands 6.31 µM (active).
With `CCCN1CNc2c(c(=O)[nH]c(=S)n2CCC(C)(C)C)C1` the entry was “inactive”; with `CCCN1CNc2c(c(=O)[nH]c(=S)n2CCc2cccc(OC)c2OC)C1`, 15.8 µM (active); with `CC(=O)c1ccc(N2CCN(S(=O)(=O)c3cc4c(cc3Cl)NC(=O)C4)CC2)cc1`, 4.61 µM [inhibitor] (active) and 3.66 µM [inhibitor] (active).
As to `CCCN1CNc2c(c(=O)[nH]c(=S)n2CCc2ccc(OC)cc2)C1`, the Potency was 25.1 µM (active).
On to `CCCN1CNc2c(c(=O)[nH]c(=S)n2CCc2ccccc2Cl)C1`, for which the Potency is 11.2 µM (active).
With `O=C1Cc2cc(S(=O)(=O)N3CCN(c4ccc(Br)cc4)CC3)ccc2N1`, the Potency result is “inactive”.
For the molecule `CC(=O)c1ccc(N2CCN(S(=O)(=O)c3ccc4[nH]c(=O)[nH]c4c3)CC2)cc1`, the Potency entry is “inactive”.
Under `CCCN1CNc2c(c(=O)[nH]c(=S)n2CCc2cc(Cl)cc(Cl)c2)C1` stands 12.6 µM (active).
Consider `CCCN1CNc2c(c(=O)[nH]c(=S)n2CCc2cc(C)cc(C)c2)C1`, for which the Potency is 4.47 µM (active).
In the case of `O=S(=O)(c1ccc(Cl)cc1)N1CCN(c2nc(Nc3cc(Cl)ccc3O)nc3ccccc23)CC1`, the Potency result was “inactive”.
`c1csc(-c2nc(NCC3CCCO3)c3ccccc3n2)c1` (stereo not given): the Potency result is “inactive”.
On to `CCCN1CNc2c(c(=O)[nH]c(=S)n2CCc2ccc(OC)cc2OC)C1`, for which the Potency was 8.91 µM (active).
Under `O=C1Cc2cc(S(=O)(=O)N3CCN(c4ccc(O)cc4)CC3)ccc2N1` stands 11.9 µM [inhibitor] (active).
Under `COc1ccc(CCn2c3c(c(=O)[nH]c2=S)CN(Cc2ccccc2)CN3)cc1OC` stands 7.94 µM (active).
As to `O=c1[nH]cc(CCc2ccccc2)c2ncncc12`, the Potency result is “inactive”.
With `CC(=O)c1ccc(N2CCN(S(=O)(=O)c3ccc4c(c3)oc(=O)n4C)CC2)cc1`, the Potency entry is “inactive”.
`CCCN1CNc2c(c(=O)[nH]c(=S)n2CCc2cccc(C)c2C)C1`: the Potency is 3.98 µM (active).
For the molecule `COc1ccc(CCc2c[nH]c(=O)c3cncnc23)cc1OC`, the Potency entry is “inactive”.
With `CCCN1CNc2c(c(=O)[nH]c(=S)n2CCc2cc(Cl)ccc2Cl)C1` the figure was 10 µM (active); with `Clc1ncc(C#Cc2ccccc2)c2ncncc12`, “inactive”; with `CC(=O)c1ccc(N2CCN(C(=O)c3ccc4c(c3)CCC(=O)N4)CC2)cc1`, “inactive”.
Consider `CCCN1CNc2c(c(=O)[nH]c(=S)n2CCc2ccc3c(c2)OCCO3)C1`, for which the Potency was 8.91 µM (active).
With `N#Cc1ccc(N2CCN(S(=O)(=O)c3ccc4c(c3)CC(=O)N4)CC2)cc1` the figure was 1.63 µM [inhibitor] (active).
Consider `CCCN1CNc2c(c(=O)[nH]c(=S)n2CCc2c(OC)cccc2OC)C1`, for which the Potency is 35.5 µM (active).
With `CCCN1CNc2c(c(=O)[nH]c(=S)n2CCc2cccc(Cl)c2)C1` the figure was 15.8 µM (active); with `CCCN1CNc2c(c(=O)[nH]c(=S)n2CCc2cccc(Cl)c2Cl)C1`, 0.891 µM (active); with `CCCN1CNc2c(c(=O)[nH]c(=S)n2CCc2ccc(C)cc2C)C1`, 11.2 µM (active).
`O=S(=O)(c1ccc(Cl)cc1)N1CCN(c2nc(-c3cccs3)nc3ccccc23)CC1`: the Potency entry was “inactive”.
With `CC(=O)c1ccc(N2CCN(S(=O)(=O)c3ccc4c(c3)CCCC(=O)N4)CC2)cc1`, the Potency result is “inactive”.
With `CCCN1CNc2c(c(=O)[nH]c(=S)n2CCc2cc(OC)cc(OC)c2)C1`, the Potency is 7.94 µM (active).
Regarding `COc1cccc(CCn2c(N)cc(=O)[nH]c2=S)c1OC`, the Potency entry is “inactive”.
Consider `COc1ccc(CCn2c(=S)[nH]c(=O)c3[nH]cnc32)cc1OC`, for which the Potency entry was “inactive”.

The values above are taken from PubChem BioAssay AID2111 (National Center for Advancing Translational Sciences (NCATS), 2009).
